# In the supplement of paper PMC8728848:
# Only a selection was taken, and the strongest signals are over-represented in it overall.
# Legend:
# Test in all cases: glycan array binding signal (z-score within array); higher = stronger binding
# Conditions in all cases: glycan notation: IUPAC condensed, linker removed; mutation: N224Q
# [1] = biological target: Fuc(a1-2)Gal
# Outline: (§1)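 The binding signal is a Z-score computed within each array. Data were drawn from 3228 arrays in the Consortium for Functional Glycomics database, restricted to those with a known protein sequence. Scores were averaged over arrays of the same protein sequence at different concentrations or buffers, and over linkers, and negative values can be taken as non-binding.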
# [2] = biological target: Fuc(a1-2)Gal(b1-3)GlcNAc(b1-3)GalNAc
# Outline: as §1
# [3] = biological target: Fuc(a1-2)Gal(b1-3)[Fuc(a1-4)]GlcNAc(b1-2)Man(a1-3)[Fuc(a1-2)Gal(b1-3)[Fuc(a1-4)]GlcNAc(b1-2)Man(a1-6)]Man(b1-4)GlcNAc(b1-4)[Fuc(a1-6)]GlcNAc(b1-4)[Fuc(a1-6)]GlcNAc
# Outline: as §1
# [4] = biological target: Fuc(a1-2)Gal(b1-4)Glc6S
# Outline: as §1
# [5] = biological target: Fuc(a1-2)Gal(b1-4)GlcNAc(b1-3)Gal(b1-4)GlcNAc(b1-2)Man(a1-3)[Fuc(a1-2)Gal(b1-4)GlcNAc(b1-3)Gal(b1-4)GlcNAc(b1-2)Man(a1-6)]Man(b1-4)GlcNAc(b1-4)GlcNAc
# Outline: as §1
# [6] = biological target: Fuc(a1-2)Gal(b1-4)[Fuc(a1-3)]GlcNAc
# Outline: as §1
# [7] = biological target: Fuc(a1-2)Gal(b1-4)[Fuc(a1-3)]GlcNAc(b1-3)Gal(b1-4)[Fuc(a1-3)]GlcNAc
# Outline: as §1
# [8] = biological target: Fuc(a1-2)Gal(b1-4)[Fuc(a1-3)]GlcNAc(b1-3)Gal(b1-4)[Fuc(a1-3)]GlcNAc(b1-3)Gal(b1-4)[Fuc(a1-3)]GlcNAc
# Outline: as §1
# [9] = biological target: Fuc(a1-2)Gal6S(b1-4)Glc
# Outline: as §1
# [10] = biological target: Fuc(a1-2)[Gal(a1-3)]Gal(b1-4)GlcNAc(b1-2)Man
# Outline: as §1
# [11] = biological target: Fuc(a1-2)[Gal(a1-3)]Gal(b1-4)GlcNAc(b1-2)Man(a1-3)[Fuc(a1-2)[Gal(a1-3)]Gal(b1-4)GlcNAc(b1-2)Man(a1-6)]Man(b1-4)GlcNAc(b1-4)[Fuc(a1-6)]GlcNAc
# Outline: as §1
# [12] = biological target: Fuc(a1-2)[Gal(a1-4)]Gal(b1-4)GlcNAc
# Outline: as §1
# [13] = biological target: Fuc(a1-2)[GalNAc(a1-3)]Gal
# Outline: as §1
# [14] = biological target: Fuc(a1-2)[GalNAc(a1-3)]Gal(b1-4)Glc
# Outline: as §1
# [15] = biological target: Fuc(a1-2)[GalNAc(a1-3)]Gal(b1-4)GlcNAc(b1-3)GalNAc
# Outline: as §1
# [16] = biological target: Fuc(a1-2)[GalNAc(a1-4)]Gal(b1-4)GlcNAc
# Outline: as §1
# [17] = biological target: Fuc(a1-3)GlcNAc
# Outline: as §1
# [18] = biological target: Fuc(a1-3)[Gal(b1-4)]GlcNAc(b1-2)Man
# Outline: as §1
# [19] = biological target: Fuc(a1-3)[Gal(b1-4)]GlcNAc(b1-3)Gal(b1-4)[Fuc(a1-3)]GlcNAc
# Outline: as §1
# [20] = biological target: Fuc(a1-3)[Gal(b1-4)]GlcNAc(b1-6)[Gal(b1-3)GlcNAc(b1-3)]Gal(b1-4)Glc
# Outline: as §1
# [21] = biological target: Fuc(a1-3)[Gal(b1-4)]GlcNAc6S
# Outline: as §1
# [22] = biological target: Fuc(a1-4)GlcNAc
# Outline: as §1
# [23] = biological target: Fuc(b1-3)GlcNAc
# Outline: as §1
# [24] = biological target: Gal(b1-3)GalNAc(a1-3)[Fuc(a1-2)]Gal(b1-4)Glc
# Outline: as §1
# [25] = biological target: Gal(b1-3)GlcNAc(b1-2)[Gal(b1-3)GlcNAc(b1-6)]Man(a1-6)[Gal(b1-3)GlcNAc(b1-2)Man(a1-3)]Man(b1-4)GlcNAc(b1-4)GlcNAc
# Outline: as §1
# [26] = biological target: Gal(b1-3)GlcNAc(b1-6)Gal(b1-4)GlcNAc
# Outline: as §1
# [27] = biological target: Gal(b1-3)GlcNAc6S
# Outline: as §1
# [28] = biological target: Gal(b1-4)GlcNAc
# Outline: as §1
# [29] = biological target: Gal(b1-4)GlcNAc(b1-2)Man(a1-3)[Gal(b1-4)GlcNAc(b1-2)Man(a1-6)]Man(b1-4)GlcNAc(b1-4)GlcNAc
# Outline: as §1
# [30] = biological target: Gal(b1-4)GlcNAc(b1-2)Man(a1-3)[Gal(b1-4)GlcNAc(b1-2)Man(a1-6)]Man(b1-4)GlcNAc(b1-4)[Fuc(a1-6)]GlcNAc
# Outline: as §1
# [31] = biological target: Gal(b1-4)GlcNAc(b1-3)Gal(b1-4)GlcNAc(b1-3)Gal(b1-4)GlcNAc(b1-3)Gal(b1-4)GlcNAc(b1-2)[Gal(b1-4)GlcNAc(b1-3)Gal(b1-4)GlcNAc(b1-3)Gal(b1-4)GlcNAc(b1-3)Gal(b1-4)GlcNAc(b1-6)]Man(a1-6)[Gal(b1-4)GlcNAc(b1-3)Gal(b1-4)GlcNAc(b1-3)Gal(b1-4)GlcNAc(b1-3)Gal(b1-4)GlcNAc(b1-2)Man(a1-3)]Man(b1-4)GlcNAc(b1-4)[Fuc(a1-6)]GlcNAc
# Outline: as §1
# [32] = biological target: Gal3S(b1-4)Glc
# Outline: as §1
# [33] = biological target: GlcNAc(a1-4)Gal(b1-4)GlcNAc(b1-3)Gal(b1-4)Glc
# Outline: as §1
# [34] = biological target: GlcNAc(b1-3)Gal(b1-4)GlcNAc(b1-3)Gal(b1-4)GlcNAc(b1-2)Man(a1-3)[GlcNAc(b1-3)Gal(b1-4)GlcNAc(b1-3)Gal(b1-4)GlcNAc(b1-2)Man(a1-6)]Man(b1-4)GlcNAc(b1-4)[Fuc(a1-6)]GlcNAc
# Outline: as §1
# [35] = biological target: GlcNAc(b1-3)Gal(b1-4)GlcNAc(b1-3)Gal(b1-4)GlcNAc(b1-3)Gal(b1-4)GlcNAc(b1-2)[GlcNAc(b1-3)Gal(b1-4)GlcNAc(b1-3)Gal(b1-4)GlcNAc(b1-3)Gal(b1-4)GlcNAc(b1-6)]Man(a1-6)[GlcNAc(b1-3)Gal(b1-4)GlcNAc(b1-3)Gal(b1-4)GlcNAc(b1-3)Gal(b1-4)GlcNAc(b1-2)Man(a1-3)]Man(b1-4)GlcNAc(b1-4)[Fuc(a1-6)]GlcNAc
# Outline: as §1
# [36] = biological target: GlcNAc(b1-3)Gal(b1-4)GlcNAc(b1-3)Gal(b1-4)GlcNAc(b1-3)Gal(b1-4)GlcNAc(b1-3)Gal(b1-4)GlcNAc(b1-2)Man(a1-3)[GlcNAc(b1-3)Gal(b1-4)GlcNAc(b1-3)Gal(b1-4)GlcNAc(b1-3)Gal(b1-4)GlcNAc(b1-3)Gal(b1-4)GlcNAc(b1-2)Man(a1-6)]Man(b1-4)GlcNAc(b1-4)[Fuc(a1-6)]GlcNAc
# Outline: as §1
# [37] = biological target: GlcNAc(b1-3)[GlcNAc(b1-6)]Gal(b1-4)GlcNAc
# Outline: as §1
# [38] = biological target: GlcNAc(b1-6)GalNAc
# Outline: as §1
# [39] = biological target: Man(a1-2)Man(a1-3)[Man(a1-2)Man(a1-6)]Man(a1-6)[Man(a1-2)Man(a1-2)Man(a1-3)]Man(b1-4)GlcNAc(b1-4)GlcNAc
# Outline: as §1
# [40] = biological target: Neu5Ac(a2-3)Gal(b1-3)GlcNAc(b1-2)Man
# Outline: as §1
# [41] = biological target: Neu5Ac(a2-3)Gal(b1-4)GlcNAc(b1-2)[Neu5Ac(a2-3)Gal(b1-4)GlcNAc(b1-4)]Man(a1-3)[GlcNAc(b1-4)][Neu5Ac(a2-3)Gal(b1-4)GlcNAc(b1-2)[Neu5Ac(a2-3)Gal(b1-4)GlcNAc(b1-6)]Man(a1-6)]Man(b1-4)GlcNAc(b1-4)GlcNAc
# Outline: as §1
# [42] = biological target: Neu5Ac(a2-3)Gal(b1-4)GlcNAc(b1-3)Gal(b1-4)[Fuc(a1-3)]GlcNAc
# Outline: as §1
# [43] = biological target: Neu5Ac(a2-3)Gal(b1-4)[Fuc(a1-3)]GlcNAc
# Outline: as §1
# [44] = biological target: Neu5Ac(a2-3)Gal(b1-4)[Fuc(a1-3)]GlcNAc(b1-2)Man
# Outline: as §1
# [45] = biological target: Neu5Ac(a2-6)Gal
# Outline: as §1
# [46] = biological target: Neu5Ac(a2-6)Gal(b1-4)GlcNAc(b1-2)[Neu5Ac(a2-6)Gal(b1-4)GlcNAc(b1-6)]Man(a1-6)[Neu5Ac(a2-6)Gal(b1-4)GlcNAc(b1-2)Man(a1-3)][GlcNAc(b1-4)]Man(b1-4)GlcNAc(b1-4)GlcNAc
# Outline: as §1
# [47] = biological target: Neu5Ac(a2-6)Gal(b1-4)GlcNAc(b1-3)Gal(b1-3)GlcNAc
# Outline: as §1
# [48] = biological target: Neu5Ac(a2-6)GalNAc(b1-4)GlcNAc
# Outline: as §1
# [49] = biological target: Neu5Ac(a2-6)GlcNAc(b1-4)GlcNAc
# Outline: as §1
# [50] = biological target: Neu5Gc(a2-3)Gal(b1-4)[Fuc(a1-3)]GlcNAc
# Outline: as §1
binder,measurement,setting,value
AAL (Aleuria aurantia) (protein) MPTEFLYTSKIAAISWAATGGRQQRVYFQDLNGKIREAQRGGDNPWTGGSSQNVIGEAKLFSPLAAVTWKSAQGIQIRVYCVNKDNILSEFVYDGSKWITGQLGSVGVKVGSNSKLAALQWGGSESAPPNIRVYYQKSNGSGSSIHEYVWSGKWTAGASFGSTVPGTGIGATAIGPGRLRIYYQATDNKIREHCWDSNSWYVGGFSASASAGVSIAAISWGSTPQIRVYWQKGREELYEAAYGGSWNTPGQIKDASRPTPSLPDTFIAANSSGNIDISVFFQASGVSLQQWQWISGKGWSIGAVVPTGTPAGW,glycan array binding signal (z-score),[1],4.67
same,glycan array binding signal (z-score),[2],-0.263
same,glycan array binding signal (z-score),[3],0.006
same,glycan array binding signal (z-score),[4],2.29
same,glycan array binding signal (z-score),[5],6.34
same,glycan array binding signal (z-score),[6],3.69
same,glycan array binding signal (z-score),[7],3.57
same,glycan array binding signal (z-score),[8],3.95
same,glycan array binding signal (z-score),[9],3.32
same,glycan array binding signal (z-score),[10],-0.285
same,glycan array binding signal (z-score),[11],-0.153
same,glycan array binding signal (z-score),[12],5.8
same,glycan array binding signal (z-score),[13],0.989
same,glycan array binding signal (z-score),[14],-0.309
same,glycan array binding signal (z-score),[15],-0.32
same,glycan array binding signal (z-score),[16],5.38
same,glycan array binding signal (z-score),[17],3.92
same,glycan array binding signal (z-score),[18],-0.29
same,glycan array binding signal (z-score),[19],1.96
same,glycan array binding signal (z-score),[20],0.019
same,glycan array binding signal (z-score),[21],-0.274
same,glycan array binding signal (z-score),[22],6.22
same,glycan array binding signal (z-score),[23],4.57
same,glycan array binding signal (z-score),[24],-0.303
same,glycan array binding signal (z-score),[25],-0.296
same,glycan array binding signal (z-score),[26],-0.317
same,glycan array binding signal (z-score),[27],-0.309
same,glycan array binding signal (z-score),[28],-0.324
same,glycan array binding signal (z-score),[29],-0.316
same,glycan array binding signal (z-score),[30],-0.216
same,glycan array binding signal (z-score),[31],-0.229
same,glycan array binding signal (z-score),[32],-0.321
same,glycan array binding signal (z-score),[33],-0.318
same,glycan array binding signal (z-score),[34],2.92
same,glycan array binding signal (z-score),[35],-0.085
same,glycan array binding signal (z-score),[36],1.97
same,glycan array binding signal (z-score),[37],-0.322
same,glycan array binding signal (z-score),[38],-0.325
same,glycan array binding signal (z-score),[39],-0.312
same,glycan array binding signal (z-score),[40],-0.311
same,glycan array binding signal (z-score),[41],-0.327
same,glycan array binding signal (z-score),[42],-0.32
same,glycan array binding signal (z-score),[43],0.758
same,glycan array binding signal (z-score),[44],0.186
same,glycan array binding signal (z-score),[45],-0.314
same,glycan array binding signal (z-score),[46],-0.303
same,glycan array binding signal (z-score),[47],-0.324
same,glycan array binding signal (z-score),[48],-0.323
same,glycan array binding signal (z-score),[49],-0.327
same,glycan array binding signal (z-score),[50],0.052
